In the library only some 7.3% were active in any assay of this set; here they are far more common.
NPC1 promoter act = activators of NPC1 promoter; 320,000 compounds, 2.4% hits; Potency, µM (titrated, usually from 9.22 µM), without a hit: top-dose activation, usual class: activators; Huh7 NPC1 promoter luciferase reporter, 24 h; also: % of control where 0% means no effect; nearly all actives have a fitted effect of over 60% in size
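Stably transfected Huh7 (NPC1 promoter→luciferase), 1500 cells/well in Opti-MEM + 10% FBS, 2 h settle, then compound 24 h at 37 °C. Luminescence after 10 min with Amplite reagent.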
Rab9 prom act = activators of Rab9 promoter. AID 485297. Huh7 Rab9 promoter-luciferase reporter, luminescence, 24 h. 320,000 compounds, 2.8% hits. Potency, µM (titrated, usually from 9.22 µM), for the others: at the highest dose activation, negative = inhibition, usual class: activators; also: % of control where 0% means no effect; nearly all actives have a fitted effect of over 60% in size
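Huh7 reporter line, Rab9 promoter upstream of luciferase. Compound exposure 24 h at 37 °C in reduced-serum medium with 10% FBS. Read-out: luminescence.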
ELG1 genotox = genotoxicity induction in ELG1-luciferase HEK293T cells; AID 504466; HEK293T ELG1-luciferase reporter, luminescence, 16 h; 330,000 compounds, 1.3% hits; Potency, µM (doses to about 46 µM), for inactives: at the top dose activity change, positive = activation, actives largely listed as activators; also: % of control where 0% means no effect; nearly all actives have a fitted effect of over 60% in size
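Luminescence read-out: rising ELG1-luciferase signal, reflecting elevated ELG1 protein under genetic stress, flags genotoxic compounds. Cells were treated for 16 hr at 37 °C before ONE-Glo detection.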
SMN2 splice enh = enhancers of SMN2 splice variant expression | HEK293 SMN2-luciferase splicing reporter, luminescence, 30-36 h | Potency, µM (series often up to 46.1 µM), for the others: at the top dose activity change, positive = activation, usual class: activators | 210,000 compounds, 2.8% hits; also: % of control where 0% means no effect; nearly all actives have a fitted effect of over 55% in size
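qHTS luciferase splicing reporter: luminescence rises when SMN2 exon 7 is included in transfected HEK293 cells. Compound exposure lasted 30-36 h at 37C, with 4.5 mM final sodium butyrate as control, followed by a ONE-Glo read.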
p53 reactivation = re-activators of mutant p53; H1299 p53-A138V BP100-luciferase reporter, luminescence, 24 h; Potency, µM (top dose mostly 92.2 µM), without a hit: at the highest dose activity change, positive = activation, hits mostly activators; 320,000 compounds, 0.063% hits; also: % of control where 0% means no effect; nearly all actives have a fitted effect of over 45% in size
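p53-null H1299 cells stably carrying temperature-sensitive p53-A138V and a BP100-luciferase reporter were pinned with compounds (4-point, 1:5 series) and held 24 hrs at 37 deg C. Luminescence was read 10 min after detection reagent.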
FLuc modulator = inhibits or activates purified firefly luciferase, miR-21 counter-screen. P08659. purified FLuc, Km substrates, luminescence inhibition. Potency, µM (series often up to 57.5 µM), without a hit: at the highest dose activity change, negative = inhibition, actives largely listed as inhibitors. 360,000 compounds, 6.9% hits;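 also: plate controls were vehicle for no effect and reference inhibitor for full effect; nearly all actives have a fitted effect of over 55% in size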
Target sequence (P08659 whole entry, looked up): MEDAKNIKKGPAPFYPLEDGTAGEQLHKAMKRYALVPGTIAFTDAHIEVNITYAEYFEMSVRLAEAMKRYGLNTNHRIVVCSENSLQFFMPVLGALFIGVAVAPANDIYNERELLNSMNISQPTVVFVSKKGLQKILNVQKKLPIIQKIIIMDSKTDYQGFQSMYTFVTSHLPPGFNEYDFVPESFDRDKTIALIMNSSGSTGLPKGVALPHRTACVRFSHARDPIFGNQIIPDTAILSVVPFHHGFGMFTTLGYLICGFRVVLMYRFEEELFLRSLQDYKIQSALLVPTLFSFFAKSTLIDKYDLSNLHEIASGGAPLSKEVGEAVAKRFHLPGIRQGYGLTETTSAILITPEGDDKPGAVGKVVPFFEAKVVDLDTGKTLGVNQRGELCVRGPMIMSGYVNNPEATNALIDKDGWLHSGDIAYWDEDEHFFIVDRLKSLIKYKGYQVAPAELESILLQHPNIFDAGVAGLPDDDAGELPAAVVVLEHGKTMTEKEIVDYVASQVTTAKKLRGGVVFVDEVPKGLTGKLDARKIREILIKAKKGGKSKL
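Purified P. pyralis luciferase, 10 nM final, with Km-level 10 uM D-luciferin and 10 uM ATP in 50 mM Tris acetate pH 7.5, 10 mM Mg acetate, 0.01% Tween-20, 0.05% BSA; 6-point qHTS titration about 60 µM downward; luminescence read.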
* marks the source's active call; other numbers are inactive results; ? = inconclusive; nt = not tested or not shown. Calls follow the shape of the dose curve; as a rule, active = well fitted curve in the direction sought with a large enough effect; inconclusive = small, poorly fitted or top-dose-only effect, or another doubt; inactive = no such curve, though single readings can be large; an effect the other way counts as inactive or inconclusive. Potency is read from the fitted curve at half-maximal effect.

SMILES | NPC1 promoter act | Rab9 prom act | ELG1 genotox | SMN2 splice enh | p53 reactivation | FLuc modulator
CS(=O)(=O)c1ccc(C(=O)Nc2ccc(N3CCCCC3)cc2)c(Cl)c1 | -4% | -3% | 15% | 4% | -1% | -6%
Cc1cccc(NC(=O)c2ccc(COc3ccccc3)o2)n1 | 16% | 27% | 27% | nt | 16% | 17µM*
COc1ccc(N2Cc3ccccc3C2=O)cc1 | ? | 0.5µM* | 1.8µM* | nt | nt | 3.4µM*
CC(C)c1ccc(C(=O)Nc2ccc(-c3nc4ccccc4s3)c(Cl)c2)cc1 | nt | nt | nt | ? | nt | -10%
Cc1ccnc(NC(=O)/C=C/c2cccs2)c1 | 0.63µM* | 0.63µM* | ? | 4µM* | nt | 3µM*
CCN(Cc1ccccc1)C(=O)c1ccc(C(=O)N(CC)Cc2ccccc2)cc1 | -11% | -7% | -4% | nt | nt | 8%
Cc1ccc(-c2csc(NC(=O)c3ccc4c(=O)n5c(nc4c3)CCCCC5)n2)cc1 | -5% | -7% | -11% | nt | -5% | ?
O=C1CCCC(O)=C1N=Nc1cccc(C(=O)O)c1 | 3.5µM* | 2.2µM* | ? | ? | -4% | 8.5µM*
O=c1c2sc(-c3ccccc3)cc2nc2n1CCC2 | 0.56µM* | 0.45µM* | ? | 2.2µM* | 35% | 1.3µM*
O=C(CCN1C(=O)S/C(=C\c2ccc(Cl)cc2)C1=O)Nc1ccc(C(=O)O)cc1 | -5% | 30% | 13% | nt | ? | 15µM*
CCOc1ccc(/C=C/C(=O)c2ccc(-c3ccccc3)cc2)cc1 | 2% | -5% | -5% | -20% | 9% | -8%
Cc1ccc(-n2nnnc2SCC(=O)Nc2ccc(N3CCN(C)CC3)cc2)c(C)c1 | 6% | -11% | -1% | nt | 0% | -2%
COc1ccc(-c2ccc(C#N)c(SCC(=O)NCc3ccco3)n2)cc1OC | -4% | -3% | 0% | nt | -2% | -1%
Fc1ccc2c(Cl)c(-c3nnc(-c4cccs4)o3)sc2c1 | 1.4µM* | 0.56µM* | 0.65µM* | 4.5µM* | ? | 0.19µM*
COc1ccc(C(=O)Nc2nc(CC(=O)NCCc3ccccc3OC)cs2)cc1 | -6% | 5% | -6% | nt | -1% | 2.7µM*
Cc1ccc(C(=O)Nc2cccc(Oc3ccccc3)c2)o1 | 29% | ? | ? | 13% | 14% | 19µM*
CN1CCN(c2ccc(NC(=O)c3ccc4c(c3)OCCO4)cc2)CC1 | 2.2µM* | 3.2µM* | 4.6µM* | 11µM* | ? | 6µM*
N#Cc1nc(-c2ccco2)oc1NCc1ccco1 | -1% | 2% | 4% | -6% | 23% | -2%
CCOC(=O)N1CCN(C(=O)c2ccccc2N(Cc2ccccc2)S(=O)(=O)c2ccccc2)CC1 | -4% | -5% | -23% | nt | -1% | 0%
CCC(C)c1ccc(NC(=O)c2ccco2)cc1 (stereo not drawn) | 0.14µM* | 0.32µM* | 0.58µM* | nt | nt | 0.43µM*
O=C(O)c1cccc(NC(=O)c2cn(-c3ccccc3)nc2-c2ccc([N+](=O)[O-])cc2)c1 | -8% | 0% | 0% | nt | 3% | 17µM*
Cc1cc(C(=O)N2CCC(CO)(Cc3cccc(C(F)(F)F)c3)CC2)n[nH]1 | 0% | -1% | -3% | nt | -8% | -1%
Oc1c(C=Nc2ccccc2)sc2ccccc12 | -4% | -4% | 2% | nt | -3% | 3%
COC(=O)C(=Cc1ccccc1[N+](=O)[O-])C(=O)OC | -19% | -7% | -12% | nt | -13% | -2%
O=C(NCc1cccnc1)Nc1ccc(Cl)c(Cl)c1 | 18% | ? | 11% | nt | 10% | ?
SMILES | NPC1 promoter act | Rab9 prom act | ELG1 genotox | SMN2 splice enh | p53 reactivation | FLuc modulator
Cc1ccc2nc(SCC(=O)N3CCN(C(=O)c4ccco4)CC3)[nH]c2c1 | 0% | 2% | 0% | 11% | 17% | -5%
Cc1cc(C)c(/C=C/c2onc(C)c2S(=O)(=O)N2CCC(C(=O)N3CCN(c4ccccc4)CC3)CC2)c(C)c1 | nt | nt | nt | nt | nt | 5%
O=C(OCc1nc2ccccc2[nH]1)C12CC3CC(CC(C3)C1)C2 | -5% | -5% | -3% | -11% | -5% | ?
CN(C)c1ccc(/C=C2\CCCc3c2nc2ccccc2c3C(=O)O)cc1 | 2.5µM* | 0.89µM* | 12µM* | nt | ? | 4.3µM*
NC(=O)c1ccccc1OCC(=O)Nc1ccc(Cl)c(Cl)c1 | 0.35µM* | 0.35µM* | 1.2µM* | nt | 16% | 0.67µM*
COc1ccc(OC)c(-c2csc(NC(=O)C3=COCCO3)n2)c1 | 1% | 0% | -4% | nt | 10% | 11µM*
Cc1ccccc1Oc1ccc(Oc2ccccc2C)nn1 | 4µM* | ? | ? | ? | 21% | ?
CCCNC(=O)c1cc2n(n1)CCCN(Cc1ccc(F)cc1)C2=O | nt | nt | nt | -8% | nt | 0%
CCCC1=Nc2cc(C(=O)NCc3ccccc3)ccc2Sc2ccccc21 | nt | nt | nt | -20% | nt | -11%
CC(C)c1ccc(C(=O)NNC(=O)C2CC=CCC2C(=O)O)cc1 (stereo not drawn) | 23% | 29% | 11% | ? | ? | 17µM*
Cn1ccsc1=NC(=O)c1ccc(S(=O)(=O)C(F)F)cc1 | ? | 3.5µM* | ? | nt | 17% | ?
COc1ccc(N(C)C(=O)C2CCCN2S(=O)(=O)c2cccc3nsnc23)c(OC)c1 (stereo not drawn) | -5% | -4% | 1% | nt | 11% | 1%
O=C(Nc1ccc(NC(=O)c2ccccc2Br)cc1)c1ccccc1 | 23% | 16% | ? | nt | -3% | -5%
Cc1csc(NC(=O)c2ccc(Br)s2)n1 | 21% | 2% | ? | nt | ? | 4.8µM*
Cc1ccc(C2(C(F)(F)F)NC(=O)N3N=C4CCCCCN4C3=C2C#N)cc1 (stereo not drawn) | -4% | 2% | 0% | -5% | -2% | 0%
Cc1nonc1C1CCCN1C(=O)c1cc(COc2ccc(F)cc2F)on1 (stereo not drawn) | ? | 2.2µM* | ? | nt | 9% | 9.5µM*
CN1CCN(C(=O)c2ccc(COc3ccc(Cl)cc3Cl)cc2)CC1 | -2% | 1% | 20% | -4% | 1% | 12µM*
O=C(O)c1cc(NC(=O)c2ccccc2F)cc(NC(=O)c2ccccc2F)c1 | -2% | 8% | 2% | nt | 13% | 0%
CC1CCN(C(=O)CCCC(=O)N2CCC(C)CC2)CC1 | ? | 18% | 0% | nt | 11% | 9.5µM*
COCCN(CCOC)c1nc(C)nc2c1nc(-c1ccccc1)n2CC1CCN(C)CC1 | nt | nt | nt | -1% | nt | nt
CC1CCN(C(=O)CCCC(=O)O)CC1 | 0% | -2% | -1% | 5% | -7% | -1%
CCOc1ccc(/C=C2\SC(=S)N(CCC(=O)Nc3cccc(C(=O)O)c3)C2=O)cc1 | 29% | ? | ? | nt | 11% | 2.1µM*
COc1cccc(Cn2cccc(NC(=O)Nc3ccc(C#N)cc3)c2=O)c1 | -15% | -3% | -3% | -60% | 2% | ?
CC(=O)NS(=O)(=O)c1ccc(NC(=O)/C=C/c2cn(-c3ccccc3)nc2-c2ccccc2)cc1 | -3% | -4% | 0% | 8% | 2% | 9.5µM*

Screening results: PubChem BioAssay, National Center for Advancing Translational Sciences (NCATS)
